Reference: PubChem BioAssay AID1159580 (chemical genetic matrix, 2015)
Among all 5,500 compounds or so, about 2,000 (36%) were called active. Inconclusive results (about 18%) are left out. Rule as the data show it: active = normalized growth mostly below about 0.91 (no sharp cut-off); inconclusive = no clear call, values can overlap the other calls; inactive = mostly above about 0.92. This is one part of the list.

Test: chemical genetic growth profiling, strain panel (AID 1159580);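 also: tested at 20 µM; growth read once vehicle control cultures reached saturation at 30 °C; 1 = growth at the plate median or of vehicle wells; lower values mean less growth of the strain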
Settings: growth OD

Measured: normalized growth

Nc1c(Cl)cc(C(=O)Nc2cc(Cl)cc(Cl)c2)cc1Cl
inactive: S. cerevisiae deletion strains, locus YBR229C, strain ROT2, active compounds read low 0.957 | S. cerevisiae deletion strains, locus YCL061C, strain MRC1, active compounds read low 0.994 | S. cerevisiae deletion strains, locus YDL101C, strain DUN1, active compounds read low 1.02 | S. cerevisiae deletion strains, locus YDL134C, strain PPH21, active compounds read low 0.978 | S. cerevisiae deletion strains, locus YDR150W, strain NUM1, active compounds read low 0.934 | S. cerevisiae deletion strains, locus YEL061C, strain CIN8, active compounds read low 0.956 | S. cerevisiae deletion strains, locus YGR078C, strain PAC10, active compounds read low 0.977 | S. cerevisiae deletion strains, locus YHR087W, strain rtc3, active compounds read low 0.935 | S. cerevisiae deletion strains, locus YJR075W, strain HOC1, active compounds read low 0.97 | S. cerevisiae deletion strains, locus YLR058C, strain SHM2 (second series), active compounds read low 0.99 | S. cerevisiae deletion strains, locus YLR085C, strain ARP6, active compounds read low 0.842 | S. cerevisiae deletion strains, locus YLR262C, strain YPT6, active compounds read low 0.847 | S. cerevisiae deletion strains, locus YML094W, strain GIM5, active compounds read low 0.872 | S. cerevisiae deletion strains, locus YMR219W, strain ESC1, active compounds read low 0.976 | S. cerevisiae deletion strains, locus YMR263W, strain SAP30, active compounds read low 0.934 | S. cerevisiae deletion strains, locus YNL128W, strain TEP1, active compounds read low 0.982 | S. cerevisiae deletion strains, locus YNL153C, strain GIM3, active compounds read low 0.984 | S. cerevisiae deletion strains, locus YNL322C, strain KRE1, active compounds read low 1 | S. cerevisiae deletion strains, locus YPR135W, strain CTF4, active compounds read low 0.894 | S. cerevisiae strains, strain wild type, active compounds read low 0.956
active: S. cerevisiae deletion strains, locus YAL013W, strain DEP1, active compounds read low 0.897 | S. cerevisiae deletion strains, locus YHR030C, strain SLT2, active compounds read low 0.496 | S. cerevisiae deletion strains, locus YJR043C, strain POL32, active compounds read low 0.907 | S. cerevisiae deletion strains, locus YLR039C, strain RIC1, active compounds read low 0.77 | S. cerevisiae deletion strains, locus YMR307W, strain GAS1, active compounds read low 0.651 | S. cerevisiae deletion strains, locus YNL298W, strain CLA4 (second series), active compounds read low 0.825 | S. cerevisiae deletion strains, locus YNR030W, strain Alg12, active compounds read low 0.778 | S. cerevisiae deletion strains, locus YPL055C, strain LGE1, active compounds read low 0.8 | S. cerevisiae deletion strains, locus YPL241C, strain CIN2, active compounds read low 0.821
